Assay results as given in PubChem BioAssay AID720513 (Broad Institute, 2013).
Hit rate of the full screen: of about 2,100 compounds, about 480 (23%) were called active. Not shown: some 5% with an inconclusive outcome.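 How the source made its calls: active means fitted curve reaches 40% activation at or below the top valid concentration, in every replicate test; inconclusive means replicate tests disagree on the call; inactive means the rest, including activity in the opposite direction.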 Only a sample is shown. Potency and affinity values are given separately.

Test: PGC1a acetylation increase, cellular AlphaLISA – cell-based, cherry-picked samples, set 6, dose response (AID 720513);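 further: cells made to overexpress flag tagged PGC1a plus GCN5 acetyltransferase by viral infection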
Details: U2OS PGC1a acetylation AlphaLISA, overnight, 0 = neutral, -100 = inhibitor control; series mostly up to 19.5 µM; activation (acetylation increase): at the top concentration

Activation (acetylation increase), inactive:
COc1ccc(C2c3c(oc4ccccc4c3=O)C(=O)N2CCN2CCOCC2)cc1OC (stereo not drawn) 6.79%, CCOc1ccc2c(c1)C(C)=CC(C)(C)N2S(=O)(=O)c1ccc(NC(C)=O)cc1 8.98%, Cn1cnc(S(=O)(=O)N2C[C@@H](O)COC[C@H]3O[C@H](CC(=O)NCc4cc(F)cc(F)c4)CC[C@@H]32)c1 17.1%, CCn1c(COc2ccc(=O)n(-c3ccccc3)n2)nnc1SCc1ccc(C)cc1 26.3%, CC(C)(C)Cc1nnc(NS(=O)(=O)c2ccc(F)cc2)s1 20.2%, O=S(=O)(Nc1nc2c(s1)CCCC2)c1ccc(F)cc1 16.7%, CC(C)CC#Cc1ccc2c(c1)O[C@@H](CN(C)C)[C@H](C)CN([C@@H](C)CO)S2(=O)=O 13.1%, Cn1ccc2cc(OCc3ccccc3)ccc21 11%, N=c1sccn1CC(=O)Nc1ccccc1Sc1ccccc1 -28.5%, Cc1cc(C)c(S(=O)(=O)N2CC=C(c3ccccc3)CC2)c(C)c1 36.4%, COC(=O)c1c(C)oc(C)c1S(=O)(=O)Nc1ccccc1 -8.61%, CCCCCCNC(=O)c1ncn[nH]1 -9.03%, O=C(N[C@@H]1CC[C@@H](CCNS(=O)(=O)c2ccccc2Cl)O[C@@H]1CO)c1ccc(F)cc1 2.33%, N=C1C(c2nc3ccccc3s2)=C(O)CN1NC(=O)c1ccc([N+](=O)[O-])cc1 31.2%, O=C(Nc1ccc(OC(=O)c2ccccc2)c(-c2nc3ccccc3s2)c1)c1ccccc1 8.72%, O=C(NCC1CCCO1)c1cc2c([nH]c3ccccc32)c(-c2cccc(Cl)c2)n1 (stereo not drawn) 40%, CNC[C@@H]1OCCCC[C@@H](C)Oc2ccc(NS(=O)(=O)c3ccc(C)cc3)cc2C(=O)N([C@H](C)CO)C[C@@H]1C 15.5%, COc1cc(Cl)c(S(=O)(=O)N2CC(C)OC(C)C2)cc1Cl (stereo not drawn) 26.5%, O=C(OCc1nc(-c2ccccc2)oc1COC(=O)c1ccco1)c1ccco1 -3.75%, COc1ccc(N(CC(=O)Nc2ccccc2Cl)S(=O)(=O)c2ccc(C)cc2)cc1OC 7.4%, Cc1cc(Cl)ccc1OCC(=O)Nc1cccc(S(=O)(=O)NC2=NCCCCC2)c1 7.74%, N#CC1=C(N)Oc2c(ccc3ccccc23)C1c1ccsc1 (stereo not drawn) -48.4%, C[C@H]1CN([C@@H](C)CO)C(=O)c2cc(C#Cc3ccccc3)cnc2O[C@@H]1CN(C)C(=O)c1ccccc1F -9.97%, c1cncc(CNc2ncnc3ccc(-c4ccoc4)cc23)c1 11.1%, COC(=O)c1cc(CN2C(=O)c3ccccc3C2=O)c(O)c([N+](=O)[O-])c1 36.6%, O=C(Nc1nc(-c2ccccn2)cs1)c1ccccc1-n1cnnn1 10.9%, O=C(Nc1ccccc1N1CCOCC1)C1(c2ccc(Cl)cc2)CCC1 19.7%, O=C(c1ccc(CN2CCOCC2)cc1)N1CCN(Cc2ccccc2)CC1 10.3%, C#CCN1C(=O)C(O)(CC(=O)c2ccc(OC)c(OC)c2)c2ccccc21 (stereo not drawn) 7.98%, CC(C)C#Cc1cnc2c(c1)C(=O)N([C@H](C)CO)C[C@H](C)[C@H](CN(C)C(=O)c1ccccn1)O2 3.01%, CCOc1ccc(N2CC(C(=O)Nc3ccc(S(=O)(=O)NCC4CCCO4)cc3)CC2=O)cc1 (stereo not drawn) 17.9%, O=C(c1cccc(N2C(=O)C3C4C=CC(C4)C3C2=O)c1)N1CCCc2ccccc21 (stereo not drawn) 8.25%, COc1ccc(F)cc1CN1CCN(CC(=O)N2CCc3ccccc32)CC1 -12.8%, C[C@H](CO)N1C[C@H](C)[C@@H](CN(C)C(=O)Nc2ccc(-c3cccs3)cc2)OCc2cnnn2CCCC1=O -3.11%, CCCc1cn(CC[C@@H]2CC[C@H](NC(=O)Nc3ccc4c(c3)OCO4)[C@@H](CO)O2)nn1 -8.84%, O=c1c2cn(Cc3ccc(F)cc3)c3ccc(F)cc3c-2nn1Cc1ccc(F)cc1 3.94%, FC(F)(F)c1ccc(Cl)c(-n2c(-c3cc(-c4ccco4)[nH]n3)n[nH]c2=S)c1 -12.5%, C[C@H](CO)N1C[C@H](C)[C@H](CN(C)Cc2ccncc2)OCc2cn(nn2)CCCC1=O 25.1% [at 21 µM], COCC(=O)N1C[C@@H](C)[C@@H](OC)CN(C)C(=O)c2ccc(NC(=O)c3cnccn3)cc2OC[C@@H]1C -10.3%, CC(=O)n1nc2nc(C)cc(C)c2c1N -25.1%, CCS(=O)(=O)Nc1ccc2c(c1)C(=O)N(C)C[C@@H](OC)[C@H](C)CN(Cc1ccccn1)[C@@H](C)CO2 -1.3%, O=C(COC(=O)Cc1ccc(S(=O)(=O)N2CCOCC2)s1)NCCc1ccccc1 -11.5%, O=C(O)C1CCCN1S(=O)(=O)c1cc(Cl)ccc1Cl (stereo not drawn) 6.52%, C[C@@H]1CN([C@@H](C)CO)C(=O)CCCn2nncc2CO[C@H]1CN(C)S(=O)(=O)c1ccc(Cl)cc1 -1.78%, CCCCN(CCCC)CCNC(=O)c1ccc2nc(-c3ccccc3NC(C)=O)c(=O)[nH]c2c1 28.6%, COCCCNC(=O)c1ccc(Cn2c(=O)c3ccccc3n(Cc3ccccc3C)c2=O)cc1 39.4%, CCCOc1ccc2ccccc2c1/C=C1\SC(=O)NC1=O -9.84%, Nc1nc(SCC(=O)Nc2ccccc2Sc2ccc(Cl)cc2)n[nH]1 19.6%, C[C@@H]1CN([C@H](C)CO)C(=O)c2cc(-c3ccccc3)cnc2O[C@H]1CN(C)C(=O)Cc1ccccn1 -7.93%, CN(C)CCNC(=O)c1cccc2c(-c3ccc(F)c(F)c3)coc12 20.9%, O=C(CSc1nnc(-c2ccco2)n1-c1ccccc1)Nc1c(Cl)cc(Cl)cc1C(=O)O 9.43%, CCC(=O)Nc1ccnc(-c2cccnc2)n1 22.6%, COC(=O)/C=C/c1cnc2ccccc2c1 -0.261%, CCC(=O)Nc1cccc(C(=O)/C=C/c2ccccc2)c1 -64.7%, O=C(/C=C/c1cccs1)c1ccc(NC(=O)c2cccc(Br)c2)cc1 -11.5%, CC(c1ccccc1)N1C(=O)NC(NC(=O)c2cccnc2)(C(F)(F)F)C1=O (stereo not drawn) 7.53%, Cc1ccc2oc(Nc3nc(C)c(C)c(C)n3)nc2c1 -3.44%, O=C(CCS(=O)(=O)c1ccc(Cl)cc1)Nc1nccs1 12.8%, OC[C@H]1[C@H](c2ccc(C#CC3CCCC3)cc2)[C@@H]2CN(CCC(F)(F)F)CCCCN12 -58%, COc1ccc(CN(C)C[C@@H]2Oc3ccc(NS(=O)(=O)c4c(C)noc4C)cc3C(=O)N([C@@H](C)CO)C[C@@H]2C)cc1 38%, C[C@H]1CCCCO[C@H](CN(C)Cc2ccncc2)[C@@H](C)CN([C@@H](C)CO)C(=O)c2cc(NS(=O)(=O)c3ccccc3)ccc2O1 -16.6%, O=C1C=CCCN1C(=O)/C=C/c1cccc(C(F)(F)F)c1 -79.7%, COc1ccc(C#Cc2ccc([C@H]3[C@@H](CO)N4CCCCN(C(=O)Nc5ccc(F)cc5)C[C@H]34)cc2)cc1 -94.6%, C[C@@H]1CN([C@@H](C)CO)C(=O)Cc2cc(NC(=O)C3CCCCC3)ccc2O[C@@H]1CN(C)Cc1ccc(Cl)c(Cl)c1 31.6%, CC(C)CC#Cc1ccc([C@H]2[C@H](CO)N3C(=O)CN(C(=O)Nc4cc(F)ccc4F)C[C@@H]23)cc1 -34.3%, O=C(COC(=O)c1cc[n+]([O-])cc1)Nc1cccc(Cl)c1Cl 18.2%, Cc1c(Cl)cccc1Nc1ncccc1C(=O)O -8.63%, Cc1noc(C)c1NC(=O)N(C)C[C@H]1OCCCC[C@@H](C)Oc2ccc(NC(=O)Cc3ccccc3)cc2C(=O)N([C@@H](C)CO)C[C@@H]1C -3.05%, C[C@@H]1CN([C@H](C)CO)C(=O)c2cc(NS(=O)(=O)c3cccs3)ccc2O[C@@H]1CN(C)S(=O)(=O)c1ccc(F)cc1 2.7%, Cc1ccc(S(=O)(=O)N[C@@H]2CC[C@@H](CCNC(=O)c3ccccc3F)O[C@H]2CO)cc1 6.51%, O=C(CSc1nc2ccc(Cl)cc2[nH]1)c1ccc2c(c1)OCO2 6.16%, Cn1c(=O)c2cc(S(=O)(=O)NCCC(=O)NCc3ccccc3Cl)ccc2n(C)c1=O 4.26%, CCCNC(=O)c1ccc(COc2ccc(Cl)cc2)o1 0.816%, O=C(COc1ccc(Br)cc1)NCCNC(=O)c1cccnc1 71.5%, CCOc1ccc2nc(NCCCNC(=O)c3cc(OC)c(OC)c(OC)c3)c(C#N)cc2c1 -5.62%, Cc1cc(OCC(=O)NNC(=O)c2cnccn2)cc(C)c1Cl -4.82%, O=C(C[C@@H]1C[C@@H]2c3cc(NC(=O)Nc4ccccc4F)ccc3O[C@@H]2[C@H](CO)O1)NCc1ccc(Oc2ccccc2)cc1 9.89%, CCc1cc2c(N3CCN(c4nnc(CC)s4)CC3)ncnc2s1 -4.99%, COc1cccc(-c2ccc(C3[C@H]4CNC[C@@H]3N4Cc3ccc4c(c3)OCO4)cc2)c1 (stereo partly drawn) -12.3%, COc1ccc(-c2ccc(C3[C@@H]4CN(Cc5cc(OC)cc(OC)c5)C[C@H]3N4)cc2)cc1 (stereo partly drawn) -98.7%, O=C(Nc1ccccc1)C1=C(c2ccccc2)S(=O)(=O)CCS1(=O)=O -95.9%, Cn1nc(-c2ccccn2)nc2c(=O)n(C)c(=O)nc1-2 -108%, COc1cc(C(=O)N2CCN(S(=O)(=O)c3cccc(F)c3)CC2)ccc1OCC(=O)N1CCOCC1 15.1%, CN(C)c1ccc(C=C2SC(=S)NC2=O)cc1 -60.6%, CCOC(=O)/C(C#N)=C1/C(=O)N(Cc2ccccc2)c2ccccc21 36.9%, CC(=O)c1coc2c1cc(O)c1ccccc12 -14.2%, CSc1nc2c(c(=O)[nH]c(=O)n2C)n1Cc1ccccc1 -24.9%, C/C=C/Cn1c(SCc2ccc(Cl)cc2)nc2c1c(=O)[nH]c(=O)n2C -18.2%, Cn1c(=O)c2c(ncn2CC(=O)O)n(C)c1=O -6.17%, CCn1c(Oc2ccccc2F)nc2c1c(=O)n(C)c(=O)n2C -23%, CCOCCCNc1nc2c(c(=O)n(C)c(=O)n2C)n1CCCc1ccccc1 41%, CCOCCn1c(N2CCN(c3ccccc3)CC2)nc2c1c(=O)n(C)c(=O)n2C 3.02%, CC(C)CN1CCN(C(=O)COC(=O)c2ccc(S(C)(=O)=O)c([N+](=O)[O-])c2)CC1 -74.6%
